In PubChem BioAssay AID1626 (SRMLSC, 2009):
Out of some 220,000 compounds screened, about 2,000 (0.91%) were called active. Another 2% or so got no clear call; they are omitted. Not all results are given here. Potency and affinity values are given separately. A number with no mark means an inactive call. No stated cut-off is given here; in the data, inconclusive means inhibition above about 80% without an active follow-up result; inactive means below that; test concentration not stated here.

experiment: M. tuberculosis H37Rv growth inhibitors, H37Rv strain (AID 1626); conditions: stronger effect = higher value, concentration not given here;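 further: bacteria incubated seven days before Alamar blue readout; 0% = bacteria only wells and 100% = bacteria with antibiotic wells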

SMILES	inhibition [%]
CC(C)C1(C)N=C(c2ncccc2C(=O)O)NC1=O (centres undefined)	-2.93
Cc1nn(CC(=O)N2c3ccccc3NC(=O)C2(C)C)c(C)c1[N+](=O)[O-]	0.71
Cc1c(NC(=O)C(C)OC(=O)Cc2ccccc2)c(=O)n(-c2ccccc2)n1C (centres undefined)	-13.3
O=C(O)Cn1nnc2ccccc21	-9.61
CC(=O)Nc1ccccc1NC(=O)c1ccc(C)c(C)c1	-3.12
Nc1c(C(=O)N/N=C/c2ccc([N+](=O)[O-])cc2)sc2nnc(-c3ccccc3)c(-c3ccccc3)c12	-2.7
O=C(NCC(O)CO)c1ccc2[nH]c3ccccc3c2c1 (centres undefined)	1.5
Cn1c(N2CCCC2)nc2c1c(=O)n(Cc1cccc(F)c1)c(=O)n2C	2.57
Cc1nc(N2CCOCC2)c2cc(-c3ccccc3)sc2n1	5.12
Cc1nc(N2CCN(C)CC2)c2cc(-c3ccccc3)sc2n1	-3.54
O=c1cc(-c2ccccc2)nc(N2CCN(Cc3ccccc3)CC2)[nH]1	16.3
Cc1ccc(SCc2cc(=O)[nH]c(N3CCN(Cc4ccc5c(c4)OCO5)CC3)n2)cc1	4.26
COC(=O)c1cccc(NCN2C(=O)c3ccccc3C2=O)c1	1.78
COc1ccc(CN2CCn3nc(C(=O)NC4CC4)cc3C2=O)cc1	0.45
CCc1nn(CC(=O)NCCN2CCN(C)CC2)c(=O)c2cc3occc3n12	2.11
O=C(Nc1ccccc1F)C1CCCN(S(=O)(=O)c2ccccc2)C1 (centres undefined)	1.63
CC(=Nc1ccc2c(c1)nc(CO)n2C)C1=C(O)CC(C)(C)CC1=O	-0.93
Cc1cc(=O)oc2cc(Oc3ncccn3)ccc12	-2.26
CC(=O)Nc1cccc(Oc2ncnc3scc(-c4ccc(C)cc4)c23)c1	17.3
CCc1cc2c(C)cc(=O)oc2cc1Oc1ncccc1[N+](=O)[O-]	1.8
Cc1cc(=O)oc2cc(Oc3ccc(C(N)=O)cc3[N+](=O)[O-])ccc12	-11.6
Cc1cc(=O)oc2cc(Oc3ccc([N+](=O)[O-])cc3[N+](=O)[O-])ccc12	51

SMILES	inhibition [%]
CC(=O)Nc1cccc(Oc2ncnc3scc(-c4ccccc4)c23)c1	1.97
O=C(COC(=O)CCSc1ccc(Cl)cc1)NCc1ccc(Cl)cc1	1.66
COc1ccc(CCC(=O)N/N=C\c2cccs2)cc1	36.8
Cc1ccc(-c2csc3nc(C(C)C)oc(=O)c23)c(C)c1	14.9
COc1cc(C2SC(C)C(=O)N2CCc2ccccc2)cc(OC)c1OC (centres undefined)	6.28
O=C(N/C=C/c1ccccc1)Nc1ccc(Cl)cc1	7.4
Cc1nc2ccc(NC(=O)COc3ccccc3C)cc2s1	52.7
CC(=O)c1ccc(OCC(=O)Nc2ccc3nc(C)sc3c2)cc1	56.8
COc1cc(CC(=O)Nc2ccc3nc(C)sc3c2)cc(OC)c1OC	-7.08
Cc1cccc(OCC(=O)Nc2ccc3nc(C)sc3c2)c1	89.5
Cc1nc2ccc(NC(=O)COc3ccccc3)cc2s1	83.5
COc1ccc(CC(=O)Nc2ccc3nc(C)sc3c2)cc1OC	2.65
COc1ccc(OCC(=O)Nc2nc3ccc(NC(C)=O)cc3s2)cc1	-3.22
Cc1nc2ccc(NC(=O)Cc3cccc(F)c3)cc2s1	0.69
CCC(C)(C)NC(=O)C(c1cccc(OC)c1)N(C(=O)c1ccn[nH]1)c1cccc(OC)c1 (centres undefined)	-8.88
COCCNC(=O)c1cn(C)c2ccc(S(=O)(=O)N(C)C3CCCCC3)cc2c1=O	-12
COc1ccc(S(=O)(=O)N(CC(=O)N2CCN(C)CC2)c2ccccc2)cc1OC	-11.1
CCC(CC)C1C(C#N)=C(N)Oc2cc(C)oc(=O)c21 (centres undefined)	-11.1
Cc1cc2nnc(SCC(=O)NCC3CCCO3)n2c2ccccc12 (centres undefined)	-6.93
Cc1ccc(-c2csc(/C(C#N)=C/Nc3ccccc3SC(F)(F)F)n2)c(C)c1	-7.14
COc1cc(C2c3c(oc4ccccc4c3=O)C(=O)N2Cc2cccnc2)cc(OC)c1OC (centres undefined)	1.59
CCN(C(=O)CN1c2ccccc2CC1C)c1c(N)n(Cc2ccccc2)c(=O)[nH]c1=O (centres undefined)	3.3

SMILES	inhibition [%]
CSc1nc2ccc(NC(=O)C3CC(=O)N(Cc4ccco4)C3)cc2s1 (centres undefined)	7.1
CC(=O)c1cccc(NC(=O)C2CC(=O)N(Cc3ccccc3)C2)c1 (centres undefined)	-1.4
O=C(NNS(=O)(=O)c1ccccc1C(F)(F)F)c1cccc(S(=O)(=O)Nc2ccccc2Cl)c1	5.57
CC(C)CNS(=O)(=O)c1ccc(CCC(=O)N2CCN(c3ccccc3)CC2)cc1	0.62
Nc1c(C(=O)NCC2CCCO2)sc2nc3c(c(-c4ccco4)c12)CC/C3=C\c1ccco1 (centres undefined)	-3.62
O=[N+]([O-])c1cc(S(=O)(=O)Nc2ccccc2)ccc1N1CCN(c2ccc(O)cc2)CC1	3.41
O=[N+]([O-])c1cc(S(=O)(=O)C(F)(F)F)ccc1N1CCN(c2ccccc2)CC1	26.1
CC(C)c1nc2sc3c(NCc4ccccc4)ncnc3c2c2c1COC(C)(C)C2	-2.03
COc1ccc(C)cc1N/C(N)=N/c1nc(C)cc(C)n1	-4.57
Cc1ccc(N/C(N)=N/c2nc3c(c(=O)[nH]2)CCCC3)c(C)c1	6.84
S=C1NC2(CCCCC2)Cc2ccccc21	4.66
Cc1sc2nc(-c3cccnc3)[nH]c(=O)c2c1-c1ccccc1	-0.42
COc1ccc(C=C2C(=O)c3ccccc3C2=O)cc1O	1.77
COc1ccc(/C=C2\SC(c3ccc(C)cc3)=NC2=O)cc1OC	-10.8
COc1cccc(/C=c2\s/c(=C/C(=O)c3ccc(C)cc3)[nH]c2=O)c1OC	17.8
CCc1ccc(/C=C(\C)C(=O)c2c(C)cc(C)[nH]c2=O)cc1	5.72
COc1cc(/C=c2\s/c(=C\C(=O)C(C)(C)C)[nH]c2=O)cc(OC)c1OC	66.3
CC(C)(C)C(=O)/C=c1\[nH]c(=O)/c(=C\c2ccc(C#N)cc2)s1	75.3
CC(C)(C)C(=O)/C=c1\[nH]c(=O)/c(=C\c2ccccc2F)s1	79.9
Cc1ccccc1/C=C1\CCCc2ccccc2C1=O	5.73
